In PubChem BioAssay (Tox21):
Several values for one entry are separate records, joined by “and”; a condition that tells them apart may be missing. Equal values may be shown once. Results filed as inconclusive are left out. Entries that show only a call come without a potency. More than one record can exist for a structure, and the calls need not agree. Activity calls are given as the source filed them. Calls follow the shape of the dose curve; as a rule, active = well fitted cell-killing curve with a large enough effect in the repeat runs; inconclusive = weak or mixed curves; inactive = no such curve, though single readings can be large or run the other way.

Test: qHTS assay for identifying genotoxic compounds that show differential cytotoxicity against isogenic chicken DT40 cell lines with known DNA damage response pathways - Rad54/Ku70 mutant cell line (AID 743015); also: nearly all actives have a fitted effect of over 60% in size
Conditions: DT40 Rad54/Ku70 mutant viability, CellTiter-Glo, 40 h; series mostly up to 66.8 µM; activity change, negative = cytotoxicity: at the top concentration
Excerpt: National Center for Advancing Translational Sciences [NCATS]
NIH Chemical Genomics Center [NCGC]
U.S. Environmental Protection Agency [EPA]
National Institutes of Environmental Health Sciences [NIEHS]
National Toxicology Program [NTP]
U.S. Food and Drug Administration [FDA]
DNA repair pathways play a critical role in cellular homeostasis by repairing DNA damage induced by endogenous processes and xenobiotics. Isogenic chicken DT40 cell lines deficient in different DNA repair pathways can be used to identify genotoxic compounds and aid in characterizing the nature of the DNA damage induced. Two DNA repair-deficient cell lines with disrupted genes, Rad54/Ku70 or Rev3, were used to screen the Tox21 10K compound library. Possible genotoxicity was based on the presence of a significant increase in cytotoxicity in one or more of the DNA repair-deficient cell lines compared to that observed in the parental DNA repair-proficient cell line. CellTiter Glo viability assay (Promega, Madison, WI) was used to measure cell viability in these cells after compound treatment. This assay includes the data from the Rad54/Ku70 mutant cell line.
Tox21 Assay Protocol Summary:
300 DT40 mutant cells in 5 uL/well were dispensed into white, solid-bottom 1536-well plates using a Multidrop Combi (ThermoFisher Scientific, Waltham, MA) dispenser. After the assay plates were incubated at 37 C/5% CO2 for approximately 0.5 hour, 23 nL of compounds dissolved in DMSO, positive controls or DMSO only was transferred into the assay plate by a pintool work station (Kalypsys, San Diego, CA). The assay plates were incubated at 37 C/5% CO2 for 40 hours. After 5 uL per well of CellTiter-Glo reagent was added into each well of the assay plates, the plates were incubated for 30 min at room temperature and the luminescence intensity of the plates was measured using a ViewLux (PerkinElmer, Shelton, CT) plate reader.
Potency is read from the fitted curve at half-maximal effect.

Compound	Potency	activity change, negative = cytotoxicity
CCCCOC(=O)COc1ccc(Cl)cc1Cl	inactive	
CC(=O)CC(=O)Nc1ccccc1C	inactive	
O=c1[nH]nnc2ccccc12	inactive	
CC[C@H](C)C(=O)O[C@H]1C[C@@H](C)C=C2C=C[C@H](C)[C@H](CC[C@@H]3C[C@@H](O)CC(=O)O3)[C@H]21	53.1 nM (active) and 2.77 µM (active) and 136 nM (active)	
CCCCCCCCCCCCS	inactive	
CCCCCCCCCCCCc1ccccc1	inactive	
CN(C)CCCN	inactive	
C=CCNC(N)=S	inactive	
Fc1ccc(Br)cc1	inactive	
Cc1cccnc1	inactive	
CSCCC=O	inactive	
CC(O)COCC(C)O (stereo not given)		-2.55% (inactive)
Nc1cc([N+](=O)[O-])ccc1O		-1.62% (inactive)
CCCCC(CC)CO (stereo not given)	inactive	
O=C(CC(C(=O)OC1CCCCC1)S(=O)(=O)O)OC1CCCCC1 (stereo not given)	inactive and 12 µM (active)	
ON=C1CCCCC1	inactive	
COS(C)(=O)=O	inactive	
O=C=NCCCCCCN=C=O	inactive	
COCCCOc1ccnc(CS(=O)c2nc3ccccc3[nH]2)c1C (stereo not given)	13.3 µM (active) and 19.3 µM (active)	
Oc1cccc2ccccc12	inactive	

Compound	Potency	activity change, negative = cytotoxicity
C=C(C)C(=O)Nc1ccc(Cl)c(Cl)c1		-26% (inactive)
FC(F)(F)c1ccc(Cl)c(Cl)c1	inactive	
CCCCCCCC(=O)OC	inactive	
C=CCOC(=O)c1ccccc1C(=O)OCC=C		-4.13% (inactive)
CC1CCC(C(C)C)C(O)C1 (stereo not given)	inactive	
O=C(O)c1cc(O)c(O)c(O)c1	27.6 µM (active)	
CCCCC(CC)COC(=O)CS (stereo not given)	inactive and 61.1 µM (active)	
O=C(O)c1cc(=O)c2c(OCC(O)COc3cccc4oc(C(=O)O)cc(=O)c34)cccc2o1	inactive	
OC[C@H]1O[C@@](CO)(O[C@H]2O[C@H](CO)[C@@H](O)[C@H](O)[C@H]2O)[C@@H](O)[C@@H]1O	inactive	
CCCSc1ccc2nc(NC(=O)OC)[nH]c2c1	452 nM (active) and 1.09 µM (active)	
O=S(=O)(O)c1ccc2ccccc2c1	inactive and 54.6 µM (active)	
Nc1ccccc1[N+](=O)[O-]	inactive	
O=C(O)CC(C(=O)O)C(CC(=O)O)C(=O)O (stereo not given)	inactive	
CC(=O)CC(=O)Nc1ccccc1	inactive	
O=C(OCCOCCOC(=O)c1ccccc1)c1ccccc1		0.139% (inactive)
C#CCN(C)Cc1ccccc1	inactive	
CC(C)c1ccc(S(=O)(=O)O)cc1	inactive	
OCC(CO)(CBr)CBr	inactive	
COc1ccc(Nc2ccccc2)c(C)c1		2.21% (inactive)
CN(C)CCOCCN(C)C	inactive	
